Screens (PubChem BioAssay)
Only some compounds are listed: those with a hit (about 2.6% of all), similar ones and a draw of the others.
Cruzain noTriton – qHTS Assay for Promiscuous and Specific Inhibitors of Cruzain (without detergent) | Potency, µM, for the others: max response, negative = inhibition, most hits filed as inhibitors | Cruzipain (Trypanosoma cruzi), P25779 | hit rate 2.3% among 200,000 | purified cruzain, Z-FR-AMC fluorescence, no detergent;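 further: plate controls were enzyme without inhibitor for no effect and buffer without enzyme for full effect; nearly all actives have a fitted effect of over 40% in size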
Target sequence (P25779 123-467 limits assumed): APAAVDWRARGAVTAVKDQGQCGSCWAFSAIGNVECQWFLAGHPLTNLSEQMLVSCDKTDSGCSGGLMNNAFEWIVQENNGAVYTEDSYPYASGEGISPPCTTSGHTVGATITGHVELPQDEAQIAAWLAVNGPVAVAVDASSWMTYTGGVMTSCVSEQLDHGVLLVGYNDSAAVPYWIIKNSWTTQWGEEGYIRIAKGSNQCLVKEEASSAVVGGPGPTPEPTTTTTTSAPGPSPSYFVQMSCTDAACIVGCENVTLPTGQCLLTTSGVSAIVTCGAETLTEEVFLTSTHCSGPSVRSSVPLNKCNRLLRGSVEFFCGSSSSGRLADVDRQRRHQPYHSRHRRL
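Detergent-free condition (0.00005% Triton X-100) in acetate buffer pH 5.5 with DTT. 1.5 nM enzyme and compound were pre-mixed 15 min, then 2 uM Z-FR-AMC substrate added; reaction progress from fluorescence change between first and third reads (60 s).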
Cruzain inh Det – qHTS Assay for Promiscuous and Specific Inhibitors of Cruzain (with detergent); Potency, µM, for inactives: max response, negative = inhibition, actives largely listed as inhibitors; Cruzipain (Trypanosoma cruzi), P25779; hit rate 0.43% among 200,000; purified cruzain, Z-FR-AMC fluorescence, 0.01% Triton; AID 1478, 2009;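 further: plate controls were neutral wells for no effect and buffer without enzyme for full effect; nearly all actives have a fitted effect of over 40% in size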
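Z-FR-AMC hydrolysis (2 uM substrate) by cruzain (1.5 nM) monitored kinetically at ex 360/em 450 nm after 15 min room-temperature compound exposure; 0.01% Triton X-100, pH 5.5, 5 mM DTT.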
Papain inh – qHTS Assay for Inhibitors of Papain: Counterscreen for Cruzain Assay; hit rate 41% among 410; purified papain, Z-FR-AMC fluorescence cleavage; shares compounds with Cruzain inh Det; AID 2161, 2009; Potency, µM, for the others: max response, negative = inhibition, actives largely listed as inhibitors;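 further: 0% = no-compound wells and -100% = no-enzyme wells; nearly all actives have a fitted effect of over 35% in size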
* marks the source's active call; other numbers are inactive results; ? = inconclusive; · = no result given; ! = not active in a repeat. The call rests on the fitted dose curve; in most records, active means well fitted curve in the direction sought with a large enough effect; inconclusive means small, poorly fitted or top-dose-only effect, or another doubt; inactive means no such curve, though single readings can be large; an effect the other way counts as inactive or inconclusive. Potency means the concentration at half of the fitted maximal effect.

SMILES	Cruzain noTriton	Cruzain inh Det	Papain inh
O=C(COC(=O)c1ccc(O)cc1)Nc1ccccc1-c1ccccc1	-15.1%	-4.9%	·
CC(C)CC(=O)Nc1ccc(C(=O)NNC(=S)NC(=O)C2CCCCC2)cc1	-23.3%	-2.4%	·
O=C(NC(=S)Nc1nc(-c2cccc3ccccc23)cs1)c1cc2ccccc2o1	2.51µM*	-2.7%	14.0%
O=C(NCCc1nc2ccccc2n1CCOc1ccc(Cl)cc1)C1CCCCC1	0.1%	1.26µM*	8.91µM*
O=c1[nH]cnc2cc(Cl)ccc12	-8.4%	-1.0%	·
Cc1ccc2nc(C3CCN(C(=O)NCc4ccccc4)CC3)[nH]c2c1	-2.8%	-0.1%	·
N#Cc1nc(N(c2ccccc2)c2ccccc2)nc(-n2cccc2)n1	·	·	10µM*
COC(=O)c1ccc(-c2nc3ccccc3o2)cc1	6.6%	2.1%	·
Nc1nc(N)c2nc(-c3ccccc3)c(N)nc2n1	7.94µM*!	31.6µM*!	22.4µM*
Cc1ccc(OCCCn2c(CCCNC(=O)C3CCCCC3)nc3ccccc32)cc1	·	·	9.2%
Cc1cccc(C(=O)Nc2ccc(NC(=O)Cc3ccc(Cl)cc3)cc2)c1	?	0.8%	·
Cc1ccc(/C=C/C(=O)c2nc3ccccc3[nH]2)cc1	-8.0%	2.8%	·
Cc1csc2ncc(C(=O)Nc3cccc(C(F)(F)F)c3)c(=O)n12	?	-0.8%	·
C=CCn1c(SCC(=O)Nc2cc3oc4ccccc4c3cc2OC)nnc1-c1cnccn1	?	0.1%	4.5%
C[C@H](N)c1nnc(SCC(=O)N(C)C)o1	2.2%	1.0%	·
COc1cccc(/C=C/c2ccncc2)c1OC	-10.6%	2.6%	·
Cc1ccccc1-c1nc2c(=O)n(C)c(=O)nc-2n(C)n1	·	·	-11.1%
O=C(/C=C/c1ccccc1Cl)c1cccnc1	7.4%	-1.3%	·
Cc1ccc(-c2nc3c(=O)n(C)c(=O)nc-3n(C)n2)cc1	·	·	-7.2%
Cc1cccc(C)c1NC(=O)CSc1ncc2c(n1)-c1ccc(Cl)cc1N(Cc1ccccc1)S2(=O)=O	-11.6%	1.6%	·
Cc1ccc(O)c(NC(=O)CCS(=O)(=O)c2nc(-c3cccs3)cc(C(F)(F)F)n2)c1	6.2%	-10.7%	·
Cc1ccccc1NC(=O)Cn1cnc2c1c(=O)n(C)c(=O)n2C	13.9%	5.0%	·
COc1ccc(NC(=O)c2ccc(CN(c3cc(Cl)ccc3C)S(=O)(=O)c3ccccc3)cc2)cc1OC	?	1.4%	·
Cc1cccc(NC(=O)Cn2cc(S(=O)(=O)c3ccc(F)cc3)c(=O)c3cc4c(cc32)OCO4)c1	?	-3.2%	·
COC(=O)N1CCC2(CCN(C(=O)Nc3cccc(F)c3)CC2)CC1	1.4%	5.1%	·
SMILES	Cruzain noTriton	Cruzain inh Det	Papain inh
CCNc1nc(C#N)nc(N2CCOCC2)n1	·	·	3.16µM*
O=C(NCCc1nc2ccccc2n1CCOc1ccccc1)C1CCCCC1	·	·	-18.7%
COCCn1c(C)cc(C(=O)COC(=O)CNC(=O)c2ccccc2)c1C	-29.6%	?	·
N#Cc1nc(N2CCOCC2)nc(N2CCOCC2)n1	1.26µM*	1.12µM*	1.26µM*
CCSc1nnc(NC(=O)C2CCN(S(=O)(=O)c3ccccc3C(F)(F)F)CC2)s1	9.2%	-3.0%	·
COCCCn1c(SCc2ccccc2)nc2cc(OC)c(OC)cc2c1=N	?	-15.5%	·
CC#CCCCC(=O)Nc1cc(OC)nc(OC)n1	-9.0%	2.1%	·
Cn1ncnc2c(=O)n(C)c(=O)nc1-2	1.26µM*	1.26µM*	11.0%
Cc1ccccc1-c1nc(CN2CCC(C(=O)O)CC2)c(C)o1	-5.1%	3.8%	·
O=C(Cc1nc2ccccc2[nH]1)N/N=C/c1ccccc1	6.6%	-3.9%	·
Cc1cccc(NC(=O)/C(=C\c2ccc([N+](=O)[O-])o2)NC(=O)c2ccc(Cl)cc2)c1	-20.1%	-2.8%	·
O=C(NC1CCCCC1)N(Cc1nc2ccccc2c(=O)[nH]1)C1CCCCC1	-7.0%	-1.4%	·
Cc1ccc(C)c(-c2csc(-c3c(N)c(C(=O)c4ccc5c(c4)OCO5)n4ccccc34)n2)c1	3.16µM*	-2.7%	12.4%
C(#Cc1ccccc1)C[N+]1(CC#Cc2ccccc2)CCCC1	-13.2%	-3.0%	·
CCn1c(O)c(/C=C2\C=Nc3ccccc32)sc1=Nc1ccccc1	0.7%	1.8%	·
Cc1ccn2c(-c3n[nH]c(=S)n3Cc3ccccc3)c(C)nc2c1	1.8%	-1.8%	·
O=C(COc1cccc(Cl)c1)N/N=C\c1cc2ccccc2nc1Cl	-18.5%	9.4%	·
Cc1cccc(Cn2cc(/C=C(/C#N)C(=O)Nc3cccc(Cl)c3)c3ccccc32)c1	3.16µM*	-2.1%	13.3%
CN(c1ccccc1)c1nc(C#N)nc(N2CCOCC2)n1	·	·	1.26µM*
CCN(CC)CCCNC(=O)c1ccc2c(=O)n(CCc3ccccc3)c(=O)[nH]c2c1	-0.2%	-0.2%	·
CCS(=O)(=O)c1c(Nc2cc(C)ccc2C)sc(C(=O)c2ccccc2)c1N	-8.7%	-7.8%	·
CN(Cc1ccccc1)c1nc2c(c(=O)[nH]c(=O)n2C)n1Cc1ccccc1Cl	-10.2%	-0.1%	·
Oc1cccc(NC(=S)Nc2ccc(SC(F)F)cc2)c1	-2.1%	-5.4%	·
O=C(NCC1CC1)c1ccc2nc(-c3ccoc3)c(-c3ccoc3)nc2c1	·	·	-4.6%
COc1ccccc1C(=O)NC1(C(F)(F)F)C(=O)NC(C)=C1C#N (stereo unspecified)	-0.8%	-2.3%	·
SMILES	Cruzain noTriton	Cruzain inh Det	Papain inh
Fc1ccccc1CSc1nncn1NCc1cccs1	-4.4%	-2.5%	·
Clc1ccc(-c2nc3cnccn3c2NC2CCCC2)cc1	16.1%	-16.1%	·
CCc1ccc(-c2nc3c(=O)n(C)c(=O)nc-3n(CC)n2)cc1	·	·	-8.6%
CCOC(=O)CNC(=O)c1ccc2c(c1)OCCO2	-4.4%	8.3%	·
COc1cc2nc(NC(=O)c3ccc(S(=O)(=O)N4CCc5ccccc54)cc3)sc2cc1OC	-28.4%	-2.0%	·
CCc1ccc(OCCCCn2c(CCNC(=O)C3CCCCC3)nc3ccccc32)cc1	·	·	22.4µM*
CCCCOC(=O)CCn1[nH]c(=O)c2ccccc2c1=O	-5.0%	-3.2%	·
